# Measurements: PubChem BioAssay
# The other results are listed elsewhere or left out. The source made the active and inactive calls.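 Rule for the calls, unless noted: active = GFP response above 150% of the DMSO level; inconclusive = fewer than 70 events counted for a yeast strain; inactive = the rest.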
# What was measured:
# [1] = AGP1-GFP expression modulators, hit retest, confirmation, cell-based, flow cytometry, S. cerevisiae, cherry picks (AID 2273);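 note: median GFP channel fluorescence over the whole cell population gate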; details: S. cerevisiae AGP1-GFP strain, 3 h, at 10 µM
# [2] = disruption of biotin probe capture by avidin, counter-screen for RGS protein interaction modulators, biochemical, flow cytometry, bead-based (AID 1783;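 active = inhibition above 50%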;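 note: median green fluorescence of gated singlet beads compared with DMSO control wells; 0% = DMSO wells and 100% = complete loss of bead fluorescence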); details: streptavidin beads, fluorescein-biotin binding; at 10 µM, stronger effect = higher value
# [3] = molecular target: Guanine nucleotide-binding protein G(o) subunit alpha (Homo sapiens) (UniProt P09471); assay: RGS8-Galphao binding modulators, confirmation, biochemical, multiplexed bead flow cytometry, single concentration (AID 1836; in the data active = binding response below about 72% or above about 130%; inactive = in between;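 note: Galphao activated as GDP AlF4 complex before binding bead RGS8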); details: bead-based flow cytometry RGS8-Galphao binding, fluorescence; at 10 µM; actives lie on both sides
# Chain of Guanine nucleotide-binding protein G(o) subunit alpha (Homo sapiens) (P09471 whole entry, looked up): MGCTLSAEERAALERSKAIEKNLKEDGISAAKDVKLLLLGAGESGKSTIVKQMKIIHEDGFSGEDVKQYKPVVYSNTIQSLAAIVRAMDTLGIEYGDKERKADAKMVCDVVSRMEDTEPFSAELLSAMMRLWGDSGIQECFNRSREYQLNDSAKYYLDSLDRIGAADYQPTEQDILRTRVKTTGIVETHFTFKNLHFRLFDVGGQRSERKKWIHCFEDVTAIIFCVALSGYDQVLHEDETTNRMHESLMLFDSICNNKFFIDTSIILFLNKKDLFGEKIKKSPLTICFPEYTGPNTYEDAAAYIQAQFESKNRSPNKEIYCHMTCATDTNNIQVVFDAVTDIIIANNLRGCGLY
# [4] = molecular target: Guanine nucleotide-binding protein G(o) subunit alpha (Homo sapiens) (UniProt P09471); assay: RGS7-Galphao binding modulators, confirmation, biochemical, multiplexed bead flow cytometry, single concentration (AID 1837; in the data active = response below about 75% or above about 130%; inactive = in between;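 note: fluorescent Galphao activated with GDP and aluminum fluoride binding bead-coupled RGS7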); details: bead-based flow cytometry RGS7-Galphao binding; at 10 µM; actives lie on both sides
# [5] = molecular target: Regulator of G-protein signaling 16 (Homo sapiens) + Guanine nucleotide-binding protein G(o) subunit alpha (Homo sapiens) (UniProt O15492+P09471); assay: modulators of RGS16-Galphao protein binding, confirmation, biochemical, single concentration, multiplexed bead flow cytometry (AID 1838; in the data active = response below about 74% or above about 130%; inactive = in between;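 note: Galphao activated as the GDP aluminium fluoride complex binding bead-coupled RGS16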); details: bead-based flow cytometry, at 10 µM, actives lie on both sides
# Chain of Regulator of G-protein signaling 16 (Homo sapiens) + Guanine nucleotide-binding protein G(o) subunit alpha (Homo sapiens) (O15492 whole entry, looked up): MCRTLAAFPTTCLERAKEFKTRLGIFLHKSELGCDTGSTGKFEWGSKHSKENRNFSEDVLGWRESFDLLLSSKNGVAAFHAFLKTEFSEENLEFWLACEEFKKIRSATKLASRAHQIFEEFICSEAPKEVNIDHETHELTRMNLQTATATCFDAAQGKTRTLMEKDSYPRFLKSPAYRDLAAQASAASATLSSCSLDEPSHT
# Chain of Regulator of G-protein signaling 16 (Homo sapiens) + Guanine nucleotide-binding protein G(o) subunit alpha (Homo sapiens) (P09471 whole entry, looked up): as the sequence (P09471 whole entry, looked up) above
# [6] = molecular target: Guanine nucleotide-binding protein G(o) subunit alpha (Homo sapiens) (UniProt P09471); assay: modulators of RGS4-Galphao protein binding, confirmation, biochemical, single concentration, multiplexed bead flow cytometry (AID 1840; in the data active = binding response below about 74% or above about 130%; inactive = in between); details: at 10 µM, actives lie on both sides
# [7] = molecular target: Guanine nucleotide-binding protein G(o) subunit alpha (Homo sapiens) + Regulator of G-protein signaling 19 (Homo sapiens) (UniProt P09471+P49795); assay: regulators of RGS19-Galphao binding, confirmation, biochemical, single point, multiplexed bead flow cytometry (AID 1841; in the data active = response below about 50% or above about 160%; inactive = in between;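 note: 100% = no compound control and 0% = blank background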); details: bead-based flow cytometry RGS19-Galphao binding; at 10 µM; actives lie on both sides
# Chain of Guanine nucleotide-binding protein G(o) subunit alpha (Homo sapiens) + Regulator of G-protein signaling 19 (Homo sapiens) (P09471 whole entry, looked up): as above
# Chain of Guanine nucleotide-binding protein G(o) subunit alpha (Homo sapiens) + Regulator of G-protein signaling 19 (Homo sapiens) (P49795 whole entry, looked up): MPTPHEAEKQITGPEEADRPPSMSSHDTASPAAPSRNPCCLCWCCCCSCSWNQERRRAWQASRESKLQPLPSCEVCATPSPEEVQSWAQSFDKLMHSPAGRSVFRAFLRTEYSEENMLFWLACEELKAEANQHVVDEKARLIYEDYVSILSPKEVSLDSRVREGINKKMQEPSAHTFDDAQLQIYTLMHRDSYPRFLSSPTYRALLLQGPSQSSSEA
# [8] = molecular target: Regulator of G-protein signaling 16 (Homo sapiens) (UniProt O15492); assay: modulators of RGS–Galpha-o binding, primary screen, biochemical, multiplexed beads, flow cytometry, RGS4/7/8/16/19 (AID 1504); details: multiplexed bead flow cytometry, measured here: RGS16 interaction, at 10 µM;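 note: fluorescently labeled Galpha-o bound to GDP with aluminium fluoride binding biotinylated RGS beads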
# [9] = molecular target: Regulator of G-protein signaling 19 (Homo sapiens) (UniProt P49795); assay: as above; details: multiplexed bead flow cytometry, measured here: RGS19 interaction, at 10 µM
# [10] = molecular target: Regulator of G-protein signaling 7 (Homo sapiens) (UniProt P49802); assay: as above; details: multiplexed bead flow cytometry, measured here: RGS7 interaction, at 10 µM
# [11] = molecular target: Regulator of G-protein signaling 8 (Homo sapiens) (UniProt P57771); assay: as above; details: multiplexed bead flow cytometry, measured here: RGS8 interaction, at 10 µM
smiles,measurement,setting,value
N#C/C(C(N)=O)=c1/ccc2c(c1)N1C3=C(CCCC3)CC3CCCCC31N=2 (centres undefined),"GFP response, % of DMSO",[1],100% (inactive)
C[C@H]1C[C@@H]2[C@H]([C@@H](O)C[C@@]3(C)[C@H]2CC[C@]3(O)C(=O)CO)[C@@]2(C)C=CC(=O)C=C12,"GFP response, % of DMSO",[1],96% (inactive)
COc1ccc(CCNC(=O)c2cc3sccc3n2C)cc1OC,inhibition,[2],0.7% (inactive)
same,binding response (% of control),[3],103% (inactive)
same,response (percent of control binding),[4],106% (inactive)
same,response (% of control binding),[5],103% (inactive)
same,binding response (% of control),[6],102% (inactive)
same,response (percent of control binding),[7],114% (inactive)
C#C[C@]1(O)CC[C@H]2[C@@H]3CCC4=CC(=O)CC[C@@H]4[C@H]3CC[C@@]21CC,"GFP response, % of DMSO",[1],95.7% (inactive)
C[C@]12CC[C@@H]3c4ccc(O)cc4C(=O)C[C@H]3[C@@H]1CC[C@@H]2O,"GFP response, % of DMSO",[1],97.2% (inactive)
COc1ccc(-c2[nH]ncc2CN(CCO)Cc2cccs2)c(F)c1,"GFP response, % of DMSO",[1],97.2% (inactive)
O=C(NCCN1CCN(c2ccccc2)CC1)c1cccc(Br)c1,"GFP response, % of DMSO",[1],100% (inactive)
Cc1c(Br)cc(C(=O)N2CCCCCC2)c(C)c1C,inhibition,[2],-0.3% (inactive)
same,binding response (% of control),[3],102% (inactive)
same,response (percent of control binding),[4],102% (inactive)
same,response (% of control binding),[5],102% (inactive)
same,binding response (% of control),[6],102% (inactive)
same,response (percent of control binding),[7],104% (inactive)
Cc1cc(C)n(CC(O)CN(c2ccccc2)S(=O)(=O)c2ccc3ccccc3c2)n1 (centres undefined),RGS16–Galpha-o binding response,[8],-6.51%
same,RGS19–Galpha-o binding response,[9],163%
same,RGS7–Galpha-o binding response,[10],1.45%
same,RGS8–Galpha-o binding response,[11],15%
same,inhibition,[2],1.1% (inactive)
same,binding response (% of control),[3],101% (inactive)
same,response (percent of control binding),[4],104% (inactive)
same,response (% of control binding),[5],103% (inactive)
same,binding response (% of control),[6],104% (inactive)
same,response (percent of control binding),[7],98.9% (inactive)
CCOC(=O)CCP(=O)(O)C(O)(c1ccccc1)c1ccccc1,inhibition,[2],2.2% (inactive)
same,binding response (% of control),[3],99.3% (inactive)
same,response (percent of control binding),[4],101% (inactive)
same,response (% of control binding),[5],101% (inactive)
same,binding response (% of control),[6],100% (inactive)
same,response (percent of control binding),[7],99.5% (inactive)
CS(=O)(=O)Nc1cccc(C(=O)CC2(O)C(=O)Nc3ccc(Br)cc32)c1 (centres undefined),"GFP response, % of DMSO",[1],101% (inactive)
O=C(NC1CCCCC1)N1CCc2[nH]c3ccccc3c2C1,"GFP response, % of DMSO",[1],96% (inactive)
CN(C)CCCN1c2ccccc2Sc2ccc(Cl)cc21,"GFP response, % of DMSO",[1],94.3% (inactive)
CCCOc1ccc(Cc2c(Cl)nc(SC)nc2NC)cc1,inhibition,[2],-0.2% (inactive)
same,binding response (% of control),[3],102% (inactive)
same,response (percent of control binding),[4],94.9% (inactive)
same,response (% of control binding),[5],99.9% (inactive)
same,binding response (% of control),[6],101% (inactive)
same,response (percent of control binding),[7],67.1% (inactive)
Cc1cc(C)cc(N(CC(=O)Nc2c(C)n(C)n(-c3ccccc3)c2=O)S(C)(=O)=O)c1,RGS16–Galpha-o binding response,[8],-28.4%
same,RGS19–Galpha-o binding response,[9],156%
same,RGS7–Galpha-o binding response,[10],-21.3%
same,RGS8–Galpha-o binding response,[11],1.54%
same,inhibition,[2],-0.5% (inactive)
same,binding response (% of control),[3],104% (inactive)
same,response (percent of control binding),[4],104% (inactive)
same,response (% of control binding),[5],108% (inactive)
same,binding response (% of control),[6],103% (inactive)
same,response (percent of control binding),[7],108% (inactive)
CCCCCCCC(=O)OCC(=O)[C@@]1(O)CC[C@H]2[C@@H]3CCC4=CC(=O)CC[C@]4(C)[C@H]3[C@@H](O)C[C@@]21C,"GFP response, % of DMSO",[1],101% (inactive)
